# According to PubChem BioAssay AID624330 (Southern Research Specialized Biocontainment Screening …, 2012):
# Out of some 340,000 compounds screened, about 2,100 (0.62%) were called active. Not all results are given here. Measured potencies and affinities stand elsewhere. Values without a mark were called inactive.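 How the source made its calls: active means first-screen hits whose inhibition reached a set limit at any dose in the follow-up dose series; inconclusive means inhibition above the set first-screen limit but never retested; inactive means the rest.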
# Molecular target: Rac GTPase-activating protein 1 (Homo sapiens) (UniProt Q9H0H5)
# Experiment: MgcRacGAP GTPase-activating activity inhibitors, confirmation, biochemical, ADP Hunter fluorescence, primary and confirmatory (AID 624330);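 further: fluorescence reports GDP produced by GAP-driven GTP hydrolysis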
# Conditions: MgcRacGAP-stimulated Rac1 GTP hydrolysis, at 30 µM, stronger effect = higher value, GST-tagged Rac1 F28L mutant substrate
# Chain of Rac GTPase-activating protein 1 (Homo sapiens) (Q9H0H5 whole entry, looked up): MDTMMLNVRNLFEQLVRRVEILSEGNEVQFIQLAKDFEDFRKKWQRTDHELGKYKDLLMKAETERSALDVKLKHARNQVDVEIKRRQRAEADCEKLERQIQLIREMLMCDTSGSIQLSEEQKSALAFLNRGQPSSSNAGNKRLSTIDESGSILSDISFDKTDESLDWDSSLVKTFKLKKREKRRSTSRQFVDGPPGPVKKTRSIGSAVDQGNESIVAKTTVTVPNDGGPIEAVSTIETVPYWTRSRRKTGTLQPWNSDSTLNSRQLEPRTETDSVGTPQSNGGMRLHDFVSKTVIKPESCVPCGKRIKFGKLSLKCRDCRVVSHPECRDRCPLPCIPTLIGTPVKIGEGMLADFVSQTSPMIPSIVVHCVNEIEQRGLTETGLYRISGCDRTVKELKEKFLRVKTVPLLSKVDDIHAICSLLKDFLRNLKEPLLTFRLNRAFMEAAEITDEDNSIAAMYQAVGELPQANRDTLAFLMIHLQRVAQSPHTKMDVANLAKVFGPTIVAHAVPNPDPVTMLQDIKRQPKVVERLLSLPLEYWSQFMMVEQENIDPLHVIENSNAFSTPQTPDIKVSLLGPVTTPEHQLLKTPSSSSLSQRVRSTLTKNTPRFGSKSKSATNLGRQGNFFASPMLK
row,SMILES,inhibition
1,CCC(=O)Nc1ccc(NC(=O)CSc2nnnn2CC)cc1C,6.52%
2,CCOC(=O)COc1ccc(S(=O)(=O)N2CCN(c3ccccc3)CC2)cc1,8.59%
3,O=C(CSc1nnc(-c2ccccc2)c(-c2ccccc2)n1)Nc1ccc(Br)cn1,4.25%
4,Cn1c(=O)[nH]c(=O)c2c1nc(Br)n2C/C=N/Nc1ccccc1,3.62%
5,COc1ccc(N(CC(=O)Nc2ccc3c(c2)OCCO3)S(=O)(=O)c2cccnc2)cc1,-11.8%
6,CC(=O)c1ccc(S(=O)(=O)NCCC(=O)NCCc2c[nH]c3ccccc23)cc1,3.35%
7,CCCCOC(=O)C1=C(C)Nc2ncnn2C1c1ccc(OC)c(OC)c1OC (stereo not given),0.42%
8,O=C(CNC1CCCCCC1)Nc1ccccc1N1CCCCC1,8.73%
9,COc1ccccc1N1CCN(Cc2cc3c(cc2Br)OCCO3)CC1,2.26%
10,O=C(CN1CCCCC1)Nc1ccccc1,-4.92%
11,O=C(CNCC1CCCO1)Nc1ccccc1N1CCOCC1 (stereo not given),22%
12,O=C(CN1CCCCCC1)Nc1ccc(Br)cc1,5.51%
13,COc1ccc(N2CCN(Cc3cc4c(cc3Br)OCCO4)CC2)cc1,4.68%
14,Cc1ccc(NC(=O)c2cnccn2)cc1S(=O)(=O)N1CCCCCC1,6.35%
15,COc1ccc(-c2nc(NC3=NCCCCC3)sc2C)cc1,6.19%
16,CCCNC(=O)c1onc(CSc2ccc(Cl)cc2)c1C(=O)NCC1CC1,7.59%
17,COC(=O)c1ccc(NC(=O)c2cn(-c3ccccc3)nc2-c2ccncc2)cc1,-0.99%
18,CN(C)c1ccc2c3c(ccc(N(C)C)c13)COC2,-1.08%
19,CN=Cc1nc(-c2ccccc2)oc1O,10.2%
20,CC(C)(C)N=Cc1cc(-c2ccccc2)sc1O,7.65%
21,CCCn1c(N2CCN(C(=O)N3CCCCC3)CC2)nc2ccccc21,-9.24%
22,C#CCOCCOCCOCCNc1nc(N2CCN(C(=O)C([C@@H](C)O)n3cc([C@@H](N)CCCCN)nn3)CC2)nc(N2CCN(C(=O)[C@H](CCCCN)n3cc([C@@H](N)CC(N)=O)nn3)CC2)n1 (stereo not given in full),30.2%
23,C#CCOCCOCCOCCNc1nc(N2CCOCC2)nc(N2CCN(C(=O)[C@H](CCCCN)n3cc(CN)nn3)CC2)n1,20.9%

row,SMILES,inhibition
1,C#CCOCCOCCOCCNc1nc(N2CCN(C(=O)[C@H](CCCCN)n3cc(CN)nn3)CC2)nc(N2CCN(C(=O)[C@H](CCC(=O)O)n3cc(CN)nn3)CC2)n1,10.3%
2,C#CCOCCOCCOCCNc1nc(N2CCN(C(=O)[C@H](CCC(=O)O)n3cc([C@@H](N)CCCCN)nn3)CC2)nc(N2CCN(C(=O)[C@H](CCC(=O)O)n3cc([C@@H](N)CCCCN)nn3)CC2)n1,3.63%
3,C#CCOCCOCCOCCNc1nc(N2CCN(C(=O)CCCCCCCCCCNC(=O)[C@@H](CCSC)n3cc(CCO)nn3)CC2)nc(N2CCN(C(=O)CCCCCCCCCCNC(=O)[C@H](CCC(=O)O)n3cc(CCCCCN)nn3)CC2)n1,8.01%
4,C#CCOCCOCCOCCNc1nc(N2CCN(C(=O)CCCCCCCCCCNC(=O)[C@@H](CCSC)n3cc(CCO)nn3)CC2)nc(N2CCN(C(=O)CCCCCCCCCCNC(=O)[C@H](CCSC)n3cc(CCO)nn3)CC2)n1,-2.72%
5,C#CCOCCOCCOCCNc1nc(N2CCN(C(=O)C([C@@H](C)O)n3cc([C@@H](N)CCCCN)nn3)CC2)nc(N2CCN(C(=O)C([C@@H](C)O)n3cc([C@@H](N)CCCCN)nn3)CC2)n1 (stereo not given in full),27.4%
6,C#CCOCCOCCOCCNc1nc(N2CCN(C(=O)[C@H](CCC(=O)O)n3cc(CN)nn3)CC2)nc(N2CCN(C(=O)[C@H](CCCCN)n3cc([C@@H](N)CC(N)=O)nn3)CC2)n1,8.54%
7,COc1ccc(S(=O)(=O)N2CCN(c3ncccn3)CC2)cc1,-2.15%
8,COc1ccc(NC(=O)c2ccc(N3CCCC3=O)cc2)cc1Cl,-8.17%
9,Cc1ccc(SCC(=O)Nc2ccc(N3CCOCC3)cc2)cc1,9.38%
10,Cc1ccc(Cn2ccc(NC(=O)c3noc4c3CCCC4)n2)cc1,-0.93%
11,Cc1cc(C(F)(F)F)nn1Cc1n[nH]c(=S)n1Cc1ccccc1,8.02%
12,CCC(O)CNC(=O)NC(=C(Cl)Cl)c1ccc(C)c(F)c1 (stereo not given),-0.09%
13,O=C(N/N=C\c1cccc(Cl)c1)c1n[nH]c2c1CCCC2,2.96%
14,CCOC(=O)CNC(=O)C(=O)c1c(O)[nH]c2ccccc12,15.3%
15,Cc1ccc2c(COC(=O)C34CC5CC(CC(C5)C3)C4)cc(=O)oc2c1,0.94%
16,Cc1ccc(NCC(=O)c2ccccc2)cc1Cl,3.37%
17,COc1cc(NC(=O)NS(=O)(=O)c2ccc(C)cc2)cc(OC)c1,4.34%
18,Cc1ccc(S(=O)(=O)NC(=O)Nc2ccc(F)c(F)c2)cc1,8.4%
19,COc1ccc(N2CCN(CC(=O)c3c[nH]c4ccccc34)CC2)cc1,-4.34%
20,CNC(=O)CSc1nc2sccc2c(=O)n1-c1ccccc1,4.24%
21,COc1ccc(NC(=O)CSc2nc(N)c(C(=O)Nc3ccc(N(C)C)cc3)s2)cc1,16.4%
22,CCN(CC)C(=O)CSc1nc(N)c(C(=O)Nc2ccc(OC)cc2)s1,14%
23,CN(C)c1ccc(NC(=O)c2sc(SCC(=O)Nc3ccc(Br)cc3)nc2N)cc1,10.8%

row,SMILES,inhibition
1,Cc1nnc(SCC(=O)Nc2nccs2)s1,1.9%
2,Cc1cc(C)cc(OCC(=O)OCC(=O)NC2CC2)c1,-3.46%
3,CC(C)C(O)(C#CCN1CCCCC1)c1ccccc1 (stereo not given),-1.57%
4,Cc1ccc(NC(=O)CSCC(=O)Nc2nnc(C3CC3)s2)cc1,7.27%
5,CCOC(=O)c1c(C)n(-c2ccc(C)cc2)c2ccc(OCC(O)CN3CCN(C)CC3)cc12 (stereo not given),5.99%
6,CCOC(=O)c1c(C)n(-c2ccc(C)cc2)c2ccc(OCC(O)CNCCCO)cc12 (stereo not given),14.9%
7,O=C(COC(=O)c1cc(=O)[nH]c(=O)[nH]1)NCc1ccccc1,3.71%
8,O=C(Nc1nnc(-c2ccncc2)s1)C1CCCO1 (stereo not given),2.37%
9,CC(C)CN(C(=O)COC(=O)c1cc(=O)[nH]c2ccccc12)c1c(N)n(Cc2ccccc2)c(=O)[nH]c1=O,4.11%
10,OC(CNCCc1ccccc1)COc1ccc(OCC(O)CNCCc2ccccc2)cc1 (stereo not given),8.04%
11,CC(C)(c1ccccc1)c1ccc(OCC(O)CN2CCCC2)cc1 (stereo not given),9.77%
12,COc1ccc(CNCC(O)COc2ccc(C(C)(C)c3ccccc3)cc2)cc1 (stereo not given),26.6%
13,CCOc1ccc(OCC(O)CNC2CCN(Cc3ccccc3)CC2)cc1 (stereo not given),7.46%
14,CCCCCC(=O)C(=O)c1ccc(O)cc1O,-2.38%
15,O=C(NNC(=O)c1cccnc1)NC1CCCCC1,7.92%
16,CSc1cccc(NS(=O)(=O)c2cc(Br)cnc2N)c1,-1.74%
17,O=C(Nc1ccc(N2CCCCC2)cc1)c1ccccc1,36.6%
18,O=C(Nc1ccc(N2CCCCC2)cc1)c1ccc(F)cc1,4.29%
19,CC(=O)N1CCN(c2ccc(NC(=O)c3ccccc3C)cc2)CC1,9.24%
20,O=C(Nc1ccc(N2CCCCCC2)cc1)c1ccccc1Cl,20.3%
21,CC(c1ccncn1)N(C)C(=O)c1ccc2oc(Cc3ccccc3)nc2c1 (stereo not given),6.98%
22,CC1CCCCC1NC(=O)CN(C)S(=O)(=O)c1cccc2nsnc12 (stereo not given),9.08%
23,COc1ccc(/C=N/NC(=O)C(=O)N2CCCC2)cc1OC,7.5%

row,SMILES,inhibition
1,COc1ccc(/C=N/NC(=O)C(=O)N2CCCCCC2)cc1O,11.9%
2,CCCOc1ccc(/C=N/NC(=O)CN2CCCCC2)cc1OCC,0.56%
3,S=C(NCc1ccco1)N/N=C/c1ccc(Cl)cc1,17.1%
4,COc1ccc(/C=N/NC(=S)NCC2CCCO2)cc1 (stereo not given),5.53%
5,S=C(NCc1ccco1)N/N=C/c1ccncc1,2.98%
6,COc1cc(/C=N/NC(=S)NCC2CCCO2)cc(OC)c1OC (stereo not given),7.93%
7,CCOc1ccc(/C=N/NC(=O)CN2CCCCC2)cc1OCC,10.1%
8,Cc1ccc(C2CN(CCC(N)=O)C(=O)CO2)cc1 (stereo not given),3.49%
9,CC1CCCCC1NC(=O)CCCCCn1c(=S)[nH]c2ccsc2c1=O (stereo not given),6.67%
10,CC1=C([N+](=O)[O-])C(c2ccccc2C(F)(F)F)NC(=O)N1C (stereo not given),2.05%
11,COc1ccc2c(C)cc(SCC(=O)NC3CCCCC3)nc2c1,3.25%
12,O=C(CN1C(=O)COc2ccccc21)N1CCc2ccccc2C1,2.34%
13,O=C(NCCc1csc(-c2ccccc2)n1)c1ccc(Br)o1,9.81%
14,O=C(COC(=O)c1ccc(F)c(S(=O)(=O)N2CCOCC2)c1)NCc1ccc(Cl)cc1,-1.94%
15,N#CCCn1cc(C(=O)Nc2ccc([N+](=O)[O-])cc2)c(-c2cccs2)n1,4.36%
16,C[C@@H]1CN([C@H](C)CO)C(=O)c2cc(Br)cnc2O[C@@H]1CN(C)C(=O)c1ccccc1,14.7%
17,Cn1c(=O)cc(OCCCC(=O)NCCCN2CCN(Cc3ccccc3)CC2)c2ccccc21,2.96%
18,O=C(NCC1CCCO1)C(=O)N/N=C/c1ccc(O)c(Cl)c1 (stereo not given),26.7%
19,O=C(N/N=C/c1cccc(O)c1)C(=O)N1CCCCCC1,0.3%
20,C=CCOc1ccc(/C=N/NC(=O)C(=O)N2CCCCCC2)cc1OC,2.52%
21,COc1cc(/C=N/NC(=O)C(=O)NCC2CCCO2)cc(Cl)c1O (stereo not given),21.6%
